Screening data: PubChem BioAssay, several laboratories
Hits are enriched below; roughly 32% of the tested compounds scored in any of these assays.
CYP2C19 inhib = human CYP2C19 inhibition | P33261 | AID 778 | actives 21% (n = 96,000) | CYP2C19 Supersomes, luciferin-H EGE luminescence, 30 min | inhibition, % at 5 µM;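 active = CYP2C19 inhibition above a set limit at 5 µM in the primary screen, cut at about 50% in these data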;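 note: plate controls were negative control wells for no effect and 2.5 mM tranylcypromine positive control for full effect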
Target sequence (P33261 whole entry, looked up): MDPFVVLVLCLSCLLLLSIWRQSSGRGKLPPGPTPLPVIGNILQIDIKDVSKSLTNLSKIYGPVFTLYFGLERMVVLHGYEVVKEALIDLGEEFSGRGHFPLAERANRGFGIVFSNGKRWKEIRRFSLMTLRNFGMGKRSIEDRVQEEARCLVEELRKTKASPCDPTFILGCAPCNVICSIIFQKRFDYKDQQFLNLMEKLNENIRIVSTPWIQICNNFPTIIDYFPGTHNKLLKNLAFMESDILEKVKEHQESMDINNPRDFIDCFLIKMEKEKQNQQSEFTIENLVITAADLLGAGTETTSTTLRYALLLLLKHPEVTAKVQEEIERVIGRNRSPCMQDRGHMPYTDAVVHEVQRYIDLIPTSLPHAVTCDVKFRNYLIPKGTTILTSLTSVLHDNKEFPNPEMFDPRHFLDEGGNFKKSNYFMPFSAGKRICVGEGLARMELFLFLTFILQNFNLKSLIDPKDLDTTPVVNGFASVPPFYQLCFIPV
PostGolgi yeast = growth inhibition of a yeast mutant, post-Golgi transport screen; actives 0.9% (n = 98,000); post-Golgi transport phenotypic cell assay; AID 739; inhibition, % at 10 µM;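 note: yeast cells grown in 1536-well plates; yeast grown about 18 h at 30C before absorbance read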
CYP2C19 activ = activators of human cytochrome P450 2C19. P33261. recombinant CYP2C19, luciferin-H EGE luminescence; active compounds read high; 0 = fully inhibited enzyme, 1 = untreated enzyme. activation factor at 5 µM. 96,000 tested, under 10 active. AID 1025;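 active = activation factor of at least 2 at 5 µM in the primary screen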;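 note: 0 = wells with 2.5 mM tranylcypromine and 1 = vehicle-only wells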
CYP2C9 inh = human CYP2C9 inhibition | P11712 | CYP2C9 Supersomes, luciferin-H conversion, luminescence | inhibition, % at 5 µM | actives 20% (n = 96,000) | AID 777;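 active = blocking of liver enzyme CYP2C9 beyond about 50% at 5 µM, limit read from the data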
CYP2C9 act = increases human cytochrome P450 2C9 activity; activation factor at 5 µM; actives 1.4% (n = 96,000); recombinant CYP2C9, luciferin-H conversion, luminescence; active compounds read high; factor 1 = untreated enzyme, 0 = blocked; AID 1024; P11712;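 active = activation factor of 2 or more for CYP2C9 at a 5 µM dose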;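 note: 0 = sulfaphenazole-blocked wells and 1 = vehicle-only wells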
PostGolgi ctrl = inhibits growth of the yeast control strain | efflux-deficient yeast background strain, growth absorbance A615, 16 h | inhibition, % at 10 µM | actives 5% (n = 98,000)
* = called active by the depositor; nt = no result shown. Cut-off read from the data, not from the text of the source, unless noted: active = inhibition above about 30%; inactive = the rest.

SMILES	CYP2C19 inhib	PostGolgi yeast	CYP2C19 activ	CYP2C9 inh	CYP2C9 act	PostGolgi ctrl
COc1ccc(N2C(N)=C(C#N)C(c3cccnc3)C3=C2CC(C)(C)CC3=O)cc1 (stereo unspecified)	30.4	-8.4	0.7	55.9*	0.4	15.0
COc1ccccc1OCCn1c(CO)nc2ccccc21	55.8*	-15.4	0.4	17.7	0.8	4.1
CN(C)c1ccc(/C(=N\O)c2ccccc2)cc1	72.8*	-1.9	0.3	-2.6	1	5.9
CSc1nc(N)nc(SCC(=O)OC(C)C)c1C#N	11.0	14.1	0.9	56.6*	0.4	2.9
Cn1nnc(NC(=O)C(c2ccccc2)c2ccccc2)n1	41.0	-1.1	0.6	84.4*	0.2	8.5
Cc1ccc(CNS(=O)(=O)NCc2ccccc2)cc1	77.1*	1.0	0.2	-7.7	1.1	4.3
Cc1cc([N+](=O)[O-])nn1CC(=O)NNC(=S)Nc1ccc(F)cc1	0.5	-36.4	1	-8.5	1.1	0.1
Cc1ccccc1CN1CCN(Cc2ccccc2C(F)(F)F)CC1	90.7*	1.3	0.1	31.2	0.7	-3.8
CC1(C)CC(=O)C2=C(C1)OC(N)=C(C#N)[C@@]21C(=O)N(CC(N)=O)c2ccccc21	-19.3	6.3	1.2	-1.2	1	5.1
COc1ccccc1NC(=O)C1=C(C)NC(=O)NC1c1ccccc1F (stereo unspecified)	-7.4	3.8	1.1	-60.5	1.6	12.4
Cc1ccc(S(=O)(=O)N(CC(O)CN2CCOCC2)c2cc(Cl)ccc2Cl)cc1 (stereo unspecified)	53.8*	2.0	0.5	17.6	0.8	14.6
CCOC(=O)CSc1nc(C)c(C(=O)OCC)s1	38.2	-5.7	0.6	65.0*	0.3	-1.4
COc1ccc(C)cc1-n1nnnc1SCC1CCCO1 (stereo unspecified)	98.3*	-26.4	0	55.3*	0.4	19.4
CN(C)S(=O)(=O)N1CCC(c2ccc(F)cc2)C(COc2ccc3c(c2)OCO3)C1 (stereo unspecified)	78.7*	12.3	0.2	94.8*	0.1	13.4
Cc1ccc(CNc2ncnc3cc(Cl)ccc23)o1	66.8*	-1.3	0.3	53.9*	0.5	16.8
CCCCn1nnnc1SCC(=O)N1CCOCC1	37.7	3.5	0.6	-13.8	1.1	0.5
O=C(Cn1nnc(-c2ccccc2NC(=O)C2CC2)n1)NC1CCCCC1	46.7	4.6	0.5	32.5	0.7	5.9
CCOc1ccc(N=c2oc3cc(O)ccc3cc2C(=O)NCC2CCCO2)cc1 (stereo unspecified)	-22.5	-1.4	1.2	42.3	0.6	12.1
O=S(Cc1ccc(Cl)cc1)CC(O)COCc1ccc(Cl)cc1 (stereo unspecified)	7.4	0.5	0.9	9.0	0.9	15.9
O=C(CSc1nnc(CNc2ccc(Cl)cc2)o1)Nc1nc2c(s1)CCCC2	-17.7	-2.1	1.2	-3.0	1	13.7
COC(=O)c1[nH]c2ccccc2c1NC(=O)CN1CC(C)OC(C)C1 (stereo unspecified)	-9.0	-0.2	1.1	-11.0	1.1	-7.2
CCC1(C)C2(C#N)C(N)=NC(OC)(OC)C12C#N (stereo unspecified)	-27.2	4.2	1.3	-17.9	1.2	-1.3
CC1CC(C)CN(C(=O)COc2ccc(-c3nnco3)cc2)C1 (stereo unspecified)	50.5*	-6.0	0.5	24.4	0.8	-0.3
O=C(CSc1nc2c(cnn2-c2ccc(F)cc2)c(=O)[nH]1)N1CCCc2ccccc21	-1.8	0.8	1	28.2	0.7	21.3
CCC(C)NCCOCCOc1ccc(C)cc1Br (stereo unspecified)	39.0	-3.8	0.6	8.4	0.9	36.5*
SMILES	CYP2C19 inhib	PostGolgi yeast	CYP2C19 activ	CYP2C9 inh	CYP2C9 act	PostGolgi ctrl
COc1ccccc1CNC(=O)C1CCN(S(=O)(=O)c2c(C)noc2C)CC1	-0.2	5.9	1	-99.1	2*	14.9
N#Cc1ccccc1Sc1ccccc1C(=O)Nc1ccc(Br)cc1	43.8	26.1	0.6	46.1	0.5	37.0*
Cc1cc2oc(=O)cc(CN3CCC(C)CC3)c2cc1Cl	85.2*	15.0	0.1	10.3	0.9	4.4
Cc1nc2ccc(S(=O)(=O)c3ccc4nc(C)[nH]c4c3)cc2[nH]1	21.6	6.7	0.8	16.8	0.8	3.4
CCOC(=O)N1CCN(C(=O)C2CCN(S(=O)(=O)c3ccccc3)CC2)CC1	4.0	4.6	1	-2.8	1	2.3
CC(OC(=O)Cc1coc2cc3c(cc12)CCC3)C(=O)NCc1ccc2c(c1)OCO2 (stereo unspecified)	17.2	-1.4	0.8	13.2	0.9	-2.2
O=C(COC(=O)C1CC1)Nc1ccc(Oc2ccccc2)cc1	29.4	-1.9	0.7	-8.1	1.1	-4.8
CC(=O)N1CCN(c2ccccc2NC(=O)COc2ccc(Cl)cc2Cl)CC1	78.3*	0.0	0.2	45.8	0.5	49.5*
O=C(Nc1ccc(Cl)cn1)c1cccnc1	-8.2	-4.8	1.1	-11.4	1.1	7.7
Cc1ccc(NC(=O)c2ccc(NS(=O)(=O)c3c(C)noc3C)cc2)cc1C	7.5	1.6	0.9	78.9*	0.2	0.7
O=C1C(Cc2ccccc2)SC(=Nc2ccccc2)N1c1ccccc1 (stereo unspecified)	6.7	1.0	0.9	-4.7	1	6.1
CCn1c(COc2ccccc2C)nnc1SCC(=O)CC(=O)Nc1ccccc1	34.7	12.5	0.7	54.8*	0.5	4.5
O=C(c1cnc(-c2ccc(Cl)cc2)s1)c1ccc(Cl)cc1Cl	20.3	-3.5	0.8	-3.5	1	11.0
CCCn1nnnc1SCC(=O)NNC(=O)C1CCCCC1	-2.7	2.1	1	5.9	0.9	4.5
CCC(CC)C(=O)NCc1ccccc1Cl	45.3	3.3	0.5	67.0*	0.3	-6.4
CCOC(=O)c1cc(C#N)c(Oc2ccc(F)cc2)nc1-c1ccccc1	17.0	5.8	0.8	49.9	0.5	36.9*
CCCSc1nnc(-c2ccccc2N)c(=O)[nH]1	5.6	8.3	0.9	8.0	0.9	7.4
COc1ccccc1Nc1nc(NCCO)c2ccccc2n1	4.3	-8.7	1	34.6	0.7	7.0
CN1CCN(c2ccc(C(=O)c3ccc(F)cc3)cc2)CC1	51.6*	7.2	0.5	5.9	0.9	6.7
O=C(NC1C(=O)NNC1c1ccccc1)c1ccc(F)cc1 (stereo unspecified)	16.2	10.2	0.8	30.4	0.7	1.2
CC(=O)c1ccc(-n2nnnc2SCC(=O)N2CCc3ccccc3C2)cc1	nt	-9.6	nt	nt	nt	3.1
CS(=O)(=O)N(CC(=O)NCCC1=CCCCC1)C1CCCCC1	71.0*	8.4	0.3	68.7*	0.3	3.5
COc1ccc(OCC(=O)N2CCN(C(=O)c3ccco3)CC2)cc1	7.6	-1.6	0.9	8.3	0.9	8.2
COc1ccccc1CNC(=O)C1COc2ccccc2O1 (stereo unspecified)	98.7*	3.8	0	-18.6	1.2	7.2
COC1CCCCC1NS(=O)(=O)c1ccc(Cl)cc1 (stereo unspecified)	94.4*	0.2	0.1	27.7	0.7	6.1
CCOC(=O)c1ccc(NC(=O)CNC(=O)C2CCCCC2)cc1	26.9	-0.5	0.7	53.8*	0.5	7.1
CON/C=C(\C=Nc1ccc(Cl)cc1)c1ncc(C(F)(F)F)cc1Cl	-13.3	-4.1	1.1	-6.6	1.1	7.7
